Results reported in PubChem BioAssay (NCATS).
Inconclusive results are not listed. Activity calls are given as the source filed them. Calls follow the shape of the dose curve; as a rule, active = well fitted inhibition curve with a large enough effect; inconclusive = small, poorly fitted or top-dose-only effect; inactive = no such curve, though single readings can be large or run the other way.

Experiment: Primary qHTS for inhibitors of La Crosse Virus (LACV) - induced cell death in SH-SY5Y cells (AID 1508616);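 also: top concentration of the series differs between compounds; 0% = infected DMSO wells and 100% = uninfected DMSO wells; higher means more rescue of cells from virus-induced death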
Settings: SH-SY5Y LACV cytopathicity rescue, ATP luminescence, 6 d; series mostly up to 4.29 µM; activity change: at the top concentration
From the text: Assay Provider: Karin Peterson Ph.D.
National Institute of Allergy and Infection Diseases, National Institute of Health
La Crosse Virus (LACV) is a California serogroup mosquito-borne arbovirus, family Peribunyaviridae, which is an endemic pathogen in North America and can induce a rare, life-threatening neurological disease in children. LACV was first isolated in the early 1960s, from a summer "rural encephalitis" case in La Crosse, Wisconsin, USA. Since then, LACV encephalitis cases have been found in more than twenty states, with most cases in the Mississippi and Ohio River basins. The life cycle of LACV is maintained between the vector, the eastern tree-hole mosquito Aedes triseriatus, and vertebrate hosts including eastern gray squirrels (Sciurus carolinensis) and chipmunks (Tamiasstriatus grinseus). […] Most LACV infections in humans are asymptomatic or induce mild clinical symptoms of fever, headache, lethargy and vomiting. However, in some cases LACV can cause severe neuroinvasive disease, including encephalitis, meningitis, and meningoencephalitis, requiring hospitalization. To date, there is neither a licensed vaccine nor a Food and Drug Administration (FDA) approved antiviral therapy available to prevent or treat LACV encephalitis. The primary treatment for viral encephalitis is palliative care due to the lack of therapeutics. In the current study, we conducted a screen of 4,096 FDA approved and bioactive small molecules against LACV, by screening for rescue of LACV-induced cell death in SH-SY5Y cells.
LACV-induced cytopathicity assay
SEQUENCE No. (1,2, 3, etc.); […] (e.g., Cells, Incubation, Reagent, etc.); VALUE and DESCRIPTION.
1. Reagent; 2 uL; Cell solution.
3. Compounds; 23nL; Compound library
4. Reagent; 12 uL; LACV virus
6. Reagent; 24 uL; ATPLite (PerkinElmer)
7. Time; 5 min; Room temperature
8. Detection; Luminescence; View
NOTES (numbers refer to sequence above)
1. Seed 6000 SH-SY5Y cells (ATCC CRL-2266) in 2 microL/well media (DMEM/F12 10% FBS, 1x L-Glutamine, 1x Pyruvate, 1x NEAA, 1x Pen/Strep) in 384-well assay plates (tissue culture treated, white, solid bottom).
2. Incubate at 37 degrees C with 5% CO2 for 24 hr.
3. Dispense 23 nL/well compounds in DMSO via pin transfer.
4. Dispense 12 microL/well of LACV (LACV/human/1978) in media at 0.01 MOI.
5. Incubate at for 6 days at 37C 5% CO2
6. Dispense 24 microL/well of ATPLite 1step Luminescence assay system (PerkinElmer).
7. Incubate for 5 min at room temperature.
8. Read luminescence signal (Viewlux plate reader, PerkinElmer). Data was normalized with DMSO control wells containing LACV as 0%, and DMSO control wells without virus as 100%.

Compound	activity change
COCCCOc1cc(C[C@@H](C[C@H](N)[C@@H](O)C[C@H](C(=O)NCC(C)(C)C(N)=O)C(C)C)C(C)C)ccc1OC	29.2% (inactive)
CN(C)CCc1c[nH]c2ccc(CS(=O)(=O)N3CCCC3)cc12	-3.93% (inactive)
Cc1ccnc2c1NC(=O)c1cccnc1N2C1CC1	-9.07% (inactive)
CCOC(=O)[C@H](CCc1ccccc1)N[C@H]1CCc2ccccc2N(CC(=O)O)C1=O	46.7% (inactive)
C1CCC(C(CC2CCCCN2)C2CCCCC2)CC1 (stereo not given)	10.2% (inactive)
O=C(O)c1cc(=O)[nH]c(=O)[nH]1	6.83% (inactive)
C[C@@H](NCCCc1cccc(C(F)(F)F)c1)c1cccc2ccccc12	-1.45% (inactive)
CC(C)(C#N)c1cc(Cn2cncn2)cc(C(C)(C)C#N)c1	-4.24% (inactive)
Nc1nc(F)nc2c1ncn2[C@@H]1O[C@H](CO)[C@@H](O)[C@@H]1O	-1.2% (inactive)
NCCCC(O)(P(=O)(O)O)P(=O)(O)O	7.2% (inactive)
COC(c1ccccc1)(c1ccccc1)[C@H](Oc1nc(C)cc(C)n1)C(=O)O	9.76% (inactive)
NC1(c2ccc(-c3nc4ccn5c(=O)[nH]nc5c4cc3-c3ccccc3)cc2)CCC1	-0.0517% (inactive)
Nc1nc(N)c2nc(CNc3ccc(C(=O)NC(CCC(=O)O)C(=O)O)cc3)cnc2n1 (stereo not given)	-10.9% [at 9.63 µM] (inactive)
CN(C)CCc1c[nH]c2ccc(C[C@H]3COC(=O)N3)cc12	4.9% (inactive)
O=S(=O)(O)CCS	8.53% (inactive)
S=P(N1CC1)(N1CC1)N1CC1	-15.1% [at 9.63 µM] (inactive)
Cc1cccc(N(C)C(=S)Oc2ccc3ccccc3c2)c1	-14.3% (inactive)
COc1c(N2CCNC(C)C2)c(F)cc2c(=O)c(C(=O)O)cn(C3CC3)c12 (stereo not given)	-6.46% (inactive)
CN1CCN(c2c(F)cc3c(=O)c(C(=O)O)cn(CCF)c3c2F)CC1	0.651% (inactive)
COc1ccccc1OCC(O)COC(N)=O (stereo not given)	22.7% (inactive)

Compound	activity change
CN1CCCC(n2nc(Cc3ccc(Cl)cc3)c3ccccc3c2=O)CC1 (stereo not given)	-25.2% (inactive)
COc1cc(NS(=O)(=O)c2ccc(N)cc2)nc(OC)n1	13.8% (inactive)
CCCOc1ccc(C(=O)OCCN(CC)CC)cc1N	-4.1% (inactive)
COc1cnc(NS(=O)(=O)c2ccc(N)cc2)nc1	21.8% (inactive)
CC(=O)CC(c1ccccc1)c1c(O)c2ccccc2oc1=O (stereo not given)	1.45% (inactive)
NNC(=O)c1ccncc1	7.01% (inactive)
Cn1c(=O)c2c(ncn2CC(O)CO)n(C)c1=O (stereo not given)	-1.99% (inactive)
O=C(NCC1CN(c2ccc(N3CCOCC3=O)cc2)C(=O)O1)c1ccc(Cl)s1 (stereo not given)	15.6% (inactive)
CC(C)OC(=O)C(C(=O)OC(C)C)=C1SC=CS1	16.4% (inactive)
N[C@@H](Cc1ccc(O)c(O)c1)C(=O)O	-0.943% [at 9.63 µM] (inactive)
CC1=NN(c2ccccc2)C(=O)C1	6.69% (inactive)
COc1cc2ncnc(Nc3cccc(Cl)c3)c2cc1OC	60.6% [at 9.63 µM] (inactive)
CNS(=O)(=O)Cc1ccc2[nH]cc(CCN(C)C)c2c1	14.4% (inactive)
O=P(O)(O)C(O)(Cc1cccnc1)P(=O)(O)O	-2.9% (inactive)
CC(=O)[C@H]1CC[C@H]2[C@@H]3CCC4=CC(=O)CC[C@]4(C)[C@H]3CC[C@]12C	47.8% [at 9.63 µM] (inactive)
COc1ncnc(NS(=O)(=O)c2ccc(N)cc2)c1OC	-6% (inactive)
Cc1noc(NS(=O)(=O)c2ccc(N)cc2)c1C	26.4% (inactive)
CO[C@@H]1[C@@H](OC(N)=O)[C@@H](O)[C@H](Oc2ccc3c(O)c(NC(=O)c4ccc(O)c(CC=C(C)C)c4)c(=O)oc3c2C)OC1(C)C	9.06% (inactive)
NC(N)=NC(N)=NCCc1ccccc1	5.76% (inactive)
COc1ccc(-c2ccc3cc(C(=O)O)ccc3c2)cc1C12CC3CC(CC(C3)C1)C2	8.32% (inactive)
